Source: PubChem BioAssay (National Center for Advancing Translational Sciences (NCATS))
IL-1B inflam inh = inhibitors of inflammasome signaling (IL-1 beta secretion). THP-1 LPS/ATP IL-1B secretion, AlphaLISA, 16 h; active compounds read low. 4.7% of 360,000 active. activity change, % at 57.5 µM; in the data active = activity change below about -50%; inconclusive = mostly about -30% to -49%
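Secreted IL-1B measured by AlphaLISA bead assay after 16 h compound exposure of THP-1 cells; compounds (final up to 57.5 uM) added 1 h before LPS (250 ng/mL) and ATP (1.25 mM) stimulation; lower signal means less secretion.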
HT1080NT lethal = kills 2HG-producing HT-1080-NT fibrosarcoma cells. AID 686970. HT-1080-NT fibrosarcoma viability, CellTiter-Glo ATP luminescence, 48 h. 1.6% of 360,000 active. Potency, µM (series often up to 46.1 µM), without a hit: top-dose activity, negative = less viability, most hits filed as cytotoxic;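 also: NT is the 2HG producing partner of a matched IDH1 knockdown line; potency is read from the fitted curve at half-maximal effect; 0% = DMSO-treated cells and -100% = media-only wells without cells; nearly all actives have a fitted effect of over 55% in size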
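HT-1080-NT fibrosarcoma cells (2HG-overproducing), 750 cells/well in RPMI with 5% FBS, dosed after 2 h and incubated 48 h at 37C. CellTiter-Glo luminescence normalized to DMSO and no-cell wells; concentration-response curves fitted and classed.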
HT1080 IDH1KD tx = HT-1080 IDH1 knockdown cell toxicity (counter line). 2% of 360,000 active. Potency, µM (titrated, usually from 46.1 µM), for the others: at the highest dose activity, negative = toxicity, actives largely listed as cytotoxic. HT-1080 IDH1 knockdown viability, ATP luminescence, 48 h;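 also: potency is read from the fitted curve at half-maximal effect; 0% = DMSO wells and -100% = cell-free medium wells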
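CellTiter-Glo luminescence after 48 h compound exposure at 37 degrees C of IDH1-knockdown HT-1080 cells in 5% FBS RPMI. %Activity scaled between DMSO wells and cell-free media wells, with curves fitted and assigned curve classes.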
DT40 TDP1 CPT = DT40-hTDP1 cell growth loss with CPT | Potency, µM (titrated, usually from 46.2 µM), for inactives: top-dose activity change, negative = growth inhibition, most hits filed as inhibitors | 12% of 420,000 active | AID 686979 | chicken DT40 Tdp1-/-;hTDP1 cells + 20 nM CPT, ATP luminescence, 48 h; also: potency is read from the fitted curve at half-maximal effect; nearly all actives have a fitted effect of over 55% in size
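Chicken DT40 Tdp1-/- cells complemented with human TDP1, 400 cells/well, exposed to compounds plus 20 nM camptothecin for at least 48 h at 37 C; viability read as ATP content by CellTiter-Glo luminescence.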
DT40 TDP1 no CPT = qHTS for Inhibitors of human tyrosyl-DNA phosphodiesterase 1 (TDP1): qHTS in cells in absence of CPT; 15% of 420,000 active; DT40 Tdp1-/- hTDP1 cells, no CPT, ATP luminescence, 48 h; Potency, µM (doses to about 46.2 µM), without a hit: at the highest dose activity change, negative = growth inhibition, hits mostly inhibitors; also: potency is read from the fitted curve at half-maximal effect; nearly all actives have a fitted effect of over 55% in size
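Camptothecin absent (DMSO only). Human TDP1-complemented DT40 knockout cells, 400 cells/well, 37 °C for minimum 48 hr; ATP measured via CellTiter-Glo, 30 min dark incubation, luminescence.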
The depositor's hits bear a star; i = inactive; ? = inconclusive; · = no result shown; [ ] = remark or other dose. An excerpt weighted towards active compounds, which were near 19% of everything screened. Unless noted, calls follow the shape of the dose curve; as a rule, active = well fitted curve in the direction sought with a large enough effect; inconclusive = small, poorly fitted or top-dose-only effect, or another doubt; inactive = no such curve, though single readings can be large; an effect the other way counts as inactive or inconclusive. Unless noted, % is scaled to controls: 0 for no effect and ±100 for the full control effect.

SMILES	IL-1B inflam inh	HT1080NT lethal	HT1080 IDH1KD tx	DT40 TDP1 CPT	DT40 TDP1 no CPT
COc1ccc(O)c(C(=O)c2cnc3c(c2)c(C)nn3CCO)c1	26	4%	8%	15%	2%
CCCCCOc1ccc(C(O)C(CN2CCOCC2)c2ccccc2)cc1 (stereo not drawn)	-62*	-13%	?	?	?
CC(C)CNC(=O)c1nn(Cc2ccccc2)c(=O)c2ccccc12	50	8%	-12%	?	-20%
CCCn1nc([N+](=O)[O-])c(C(C#N)c2nc3ccccc3o2)c(Cl)c1=O (stereo not drawn)	-82*	?	?	?	-25%
CCn1cc(C(=O)O)c(=O)c2cc(F)c(N3CCN(C(=O)Nc4ccccc4)CC3)cc21	?	1%[9.24 µM]	-8%	21µM*	23µM*
CCCCCc1ccc(OCCC[n+]2ccccc2)c(CCCCC)c1	-94*	3.7µM*	5.2µM*	0.65µM*	1µM*
CSCCNC(=O)C1(C)CCN1C(=O)c1ccc(C(C)(C)C)cc1 (stereo not drawn)	31	3%	-15%	18µM*	15µM*
CCCCCCC[N+](CC)(CC)CCCCc1ccc(Cl)cc1	?	6.5µM*	6.5µM*	0.65µM*	0.21µM*
CN1CCc2c(sc3c2C(=O)NC(c2ccc(C(C)(C)C)cc2)N3)C1 (stereo not drawn)	·	·	·	?	13µM*
CCOC(=O)c1ccccc1NC(=O)c1ccc(Cl)c(S(=O)(=O)N2CCOCC2)c1	-21	10%	16%	?	16µM*
CC1(C(=O)NCc2ccccc2)CCC(=O)N1CCOc1ccccc1 (stereo not drawn)	10	17%	12%	-10%	5%
CCCOC(=O)c1c(-c2ccccc2)nc(CC)c(C(=O)SCC)c1CCC	33	8%	-13%	?	16µM*
COCC(=O)Nc1cc(C(=O)N2CCN(c3ccccc3)C(=O)C2)cc2nc(-c3ccccc3)n(C)c12	·	·	·	4%	8%
O=C1N=C2SCCN2/C1=C\c1ccc(Cl)cc1	-68*	?	?	-28%	?
COC(=O)c1ccc(-n2c(C)cc(C(=O)CCl)c2C)cc1	-99*	?	?	2.9µM*	2.6µM*
COC(=O)c1cc(C#N)c(N(C)Cc2ccccc2)nc1C	-13	-6%	1%	-11%	-19%
COc1ccc(C(=O)NCCn2cc(SCC(=O)Nc3cc(C)on3)c3ccccc32)cc1OC	-10	-9%	-5%	?	?
COc1cccc(CNC(=O)CCc2c(C)nn(-c3ccc(N4CCCC4)nn3)c2C)c1	·	·	·	-30%	?
O=C(Nc1ccc(N2CCOCC2)c(Cl)c1)c1ccc(-n2cnnc2)cc1Cl	-8	12%	7%	?	-23%
COC(=O)CSc1nnc(-c2cccc(O)c2)o1	·	·	·	24%	16%
Cc1ccc(-c2cc(-c3ccc4c(c3)NC(=O)CO4)nc3c2COc2ccccc2-3)cc1	·	·	·	5.2µM*	4.1µM*
O=C(CCN1CCOCC1)NNC(=O)Nc1cccc([N+](=O)[O-])c1	i	1%	-2%	1%	4%
CCc1ccc(OCCCSc2nc(-c3ccc(C(C)(C)C)cc3)nc3cc(=O)[nH]n23)cc1	·	·	·	?	23µM*
CCOc1ccc(CN2CCCC(CO)(Cc3ccccc3F)C2)cc1 (stereo not drawn)	-56*	-11%	0%	?	?
O=[N+]([O-])c1ccc(Oc2cccc(Br)c2)c2ccncc12	-15	21µM*	?	?	?
SMILES	IL-1B inflam inh	HT1080NT lethal	HT1080 IDH1KD tx	DT40 TDP1 CPT	DT40 TDP1 no CPT
Nc1nnc2c(n1)[nH]c1ccccc12	·	·	·	-19%	?
COc1ccc(N2CCN(c3ccc(N4C(=O)COCC4=O)cc3[N+](=O)[O-])CC2)cc1	-4	0%	-12%	?	9.2µM*
COc1ccc(/C=C2\SC(=S)N(CCC(=O)N3CCOCC3)C2=O)cc1	-66*	4%	15%	?	?
O=C(Nc1ccc(F)cc1)c1ccc(S(=O)(=O)N2CCCC2)cc1	-75*	-9%	-2%	2%	?
FC(F)(F)c1cccc(N2CCN(C(=S)NC3CCCC3)CC2)c1	-57*	?	?	?	16µM*
CC(Sc1nnc(Nc2ccccc2F)s1)C(=O)NC1CC1 (stereo not drawn)	10	-5%	9%	-3%	10%
O=C(COC(=O)c1cc([N+](=O)[O-])ccc1N1CCCC1)Nc1ccccc1OC(F)F	-4	-13%	3%	?	16µM*
C[C@@H]1Cn2cnc(C(=O)NCC(=O)OC(C)(C)C)c2C(=O)N1	-6	22%	9%	4%	-17%
COc1ccccc1C(=O)N(CCC1CCCN1C)c1nc2ccccc2s1 (stereo not drawn)	-78*	?	?	-24%	?
Cc1ccc(CNc2ncnc3[nH]ncc23)o1	·	·	·	-1%	-7%
CCOc1cccc(-c2cnc3cccnn23)c1	-12	3%	-13%	?	10µM*
CCCCCCC(=O)Nc1nc(C)c(-c2csc(Nc3cc(OC)ccc3OC)n2)s1	-3	-10%	-29%	?	18µM*
O=c1[nH]c2ccccc2c2cn(-c3ccccc3)nc12	?	-3%	-24%	-3%	?
Cc1nonc1C(=O)N1CCCC(Nc2ccc(C(C)C)cc2)C1 (stereo not drawn)	0	3%	20%	33%	2.3µM*
COc1ccc(OC)c(C(=O)C2COC(=O)C2)c1 (stereo not drawn)	12	?	-15%	?	?
O=C(CSc1ncccn1)N(Cc1cccnc1)C(CCc1ccccc1)c1nc2ccccc2[nH]1 (stereo not drawn)	-18	15%	-4%	-25%	?
CN(CC(=O)Nc1ccc(Cl)c(C(F)(F)F)c1)C(=O)c1cn2ccccc2n1	-8	1%	-1%	13µM*	10µM*
O=C(Nc1ccc(N2CCN(C(=O)c3ccccc3F)CC2)cc1)c1cncc(Br)c1	-58*	2%	-15%	?	18µM*
O=C(Nc1ccc(F)cc1)Nc1ccc(S(=O)(=O)N2CCCC2)cc1	-18	?	?	?	?
COCCNC(=O)Cn1ccc2cc(S(=O)(=O)N3CCCCCC3)ccc21	2	-2%	4%	10%	-27%
C[C@@]12CCC3[C@@](CC[C@@H]4[C@](C)(C(=O)O)CCC[C@@]34C)(C[C@H]1O)C2 (stereo partly drawn)	3	2%	0%	0%	2%
O=C(NNc1nc(-c2ccccc2)cs1)c1ccccc1	-14	-11%	-27%	?	21µM*
NC(=O)NC(CC(=O)Nc1cccnc1)c1cccc(Br)c1 (stereo not drawn)	14	19%	16%	9%	-12%
